Experimental findings from PubChem BioAssay (NCI) are described below.

Among the test systems are RPMI-8226 leukemia; OVCAR-8 ovarian; OVCAR-5 ovarian; OVCAR-4 ovarian; SK-OV-3 ovarian; IGROV1 ovarian; OVCAR-3 ovarian; HS 578T breast; NCI/ADR-RES ovarian.
Common to all, as to test: NCI-60 one-dose screen, 48 h (100 = growth as untreated, 0 = no growth, -100 = all killed)
What all share (settings): 10 µM unless noted

Compounds without any hit were thinned out: in the full panel of roughly 83,000, 20% have a hit.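 Treatment: one concentration, 48 hours, 96-well format. Scoring: percent growth, with anything below 10 considered active.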 Unmarked numbers belong to inactive results. Active and inactive are the calls of the source.

In the case of `COc1ccc(-c2[nH]nc(N)c2-c2cc(OC)c3c(c2)OCO3)cc1`, the growth in the assay with RPMI-8226 leukemia is 81.3%; with OVCAR-8 ovarian, 77.2%; in the assay on OVCAR-5 ovarian it was 70%; with OVCAR-4 ovarian, 89.3%; in the assay on SK-OV-3 ovarian, 76.7%; with IGROV1 ovarian it was 73.9%. Moreover, the results for the growth in the assay with OVCAR-3 ovarian, with HS 578T breast and in the assay with NCI/ADR-RES ovarian were 64.9%, 40.4% and 8.74% (active), respectively.
Take `CN(C[C@H]1Cc2c(cccc2N2CCN(Cc3ccccn3)CC2)CN1)[C@H]1CCCc2cccnc21`: the growth in the assay on RPMI-8226 leukemia was 64.5%; in the assay with OVCAR-8 ovarian it was 42.7%; with OVCAR-5 ovarian it was 71%; in the assay on OVCAR-4 ovarian it was 72.6%; in the assay on SK-OV-3 ovarian, 51.2%; in the assay with IGROV1 ovarian it was 49.2%. Also, the growth in the assay with OVCAR-3 ovarian was 64.9%; in the assay with HS 578T breast it was 92.2%; in the assay with NCI/ADR-RES ovarian, 28.1%.
For the compound `Nc1nnc(-c2ccc3ccccc3c2O)o1`, the growth in the assay on RPMI-8226 leukemia is 90.8%; with OVCAR-8 ovarian it was 97.6%; in the assay on OVCAR-5 ovarian, 102%; with OVCAR-4 ovarian it was 81.2%; with SK-OV-3 ovarian, 105%; with IGROV1 ovarian it was 86%. Also, the figures for the growth with OVCAR-3 ovarian, with HS 578T breast and with NCI/ADR-RES ovarian were 99.2%, 97.9% and 84.5%, respectively.
In the case of `COc1ccc(C2=Nn3c(nnc3-n3nc(C)cc3C)SC2)cc1`, the growth was 20.9% in the assay with RPMI-8226 leukemia; 17.6% in the assay with OVCAR-8 ovarian; 48.7% in the assay with OVCAR-5 ovarian; 61.1% in the assay with OVCAR-4 ovarian; -3.05% (active) in the assay on SK-OV-3 ovarian; 32.2% in the assay with IGROV1 ovarian. Further, the results for the growth in the assay with OVCAR-3 ovarian, in the assay with HS 578T breast and in the assay with NCI/ADR-RES ovarian were -47.9% (active), 7.5% (active) and 10.7%, respectively.
For the compound `COc1cc(-c2nn(-c3cccc(NC(=O)Nc4ccc(Cl)c(C(F)(F)F)c4)c3)cc2-c2ccncc2)ccc1Cl`, the growth is -8.66% (active) in the assay with RPMI-8226 leukemia; -19.9% (active) in the assay on OVCAR-8 ovarian; 35.8% with OVCAR-5 ovarian; 20.8% in the assay on OVCAR-4 ovarian; 0.426% (active) in the assay with SK-OV-3 ovarian; 25.6% in the assay with IGROV1 ovarian. The results for the growth in the assay on OVCAR-3 ovarian, in the assay with HS 578T breast and in the assay with NCI/ADR-RES ovarian were -12.4% (active), 2.21% (active) and -0.864% (active), respectively.
As to `O=C(CSc1nc2ccccc2[nH]1)Nc1ccc(-c2nc3ccccc3s2)c(Cl)c1`, the growth in the assay with RPMI-8226 leukemia is 28.9%; in the assay with OVCAR-8 ovarian it was -9.6% (active); in the assay with OVCAR-5 ovarian it was 20.4%; in the assay with OVCAR-4 ovarian it was -39.8% (active); in the assay with SK-OV-3 ovarian it was 12.4%; in the assay with IGROV1 ovarian, -52.3% (active). Besides, the growth in the assay on OVCAR-3 ovarian was -17.2% (active); in the assay with HS 578T breast, 65.2%; in the assay with NCI/ADR-RES ovarian, 9.5% (active).
On to `Cc1cc(N)n(S(=O)(=O)c2oc(-c3ccccc3)nc2C#N)n1`, for which the growth was 75.9% in the assay on RPMI-8226 leukemia; 89.4% with OVCAR-8 ovarian; 109% with OVCAR-5 ovarian; 106% with OVCAR-4 ovarian; 91.8% in the assay with SK-OV-3 ovarian; 97.9% in the assay with IGROV1 ovarian. The growth in the assay on OVCAR-3 ovarian was 89.9%; in the assay on HS 578T breast, 116%; in the assay on NCI/ADR-RES ovarian, 100%.
For the compound `COc1ccc(N2CCN(Cc3cc(C(=O)/C=C/c4c[nH]c5ccccc45)ccc3O)CC2)cc1`, the growth with RPMI-8226 leukemia is 94.8%; in the assay on OVCAR-8 ovarian, 95.5%; in the assay on OVCAR-5 ovarian it was 106%; with OVCAR-4 ovarian, 93%; in the assay with SK-OV-3 ovarian it was 93.5%; in the assay with IGROV1 ovarian it was 109%. The growth in the assay with OVCAR-3 ovarian is 114%; with HS 578T breast it was 105%; in the assay on NCI/ADR-RES ovarian it was 106%.
As to `COc1cc(/C(C#N)=C/c2ccc3c(c2OC)OCO3)cc2c1OCO2`, the growth with RPMI-8226 leukemia was 32.3%; in the assay on OVCAR-8 ovarian, 28.8%; with OVCAR-5 ovarian, 42.7%; in the assay on OVCAR-4 ovarian it was 56.3%; in the assay with SK-OV-3 ovarian, 16.2%; with IGROV1 ovarian, 37.7%. The growth in the assay with OVCAR-3 ovarian was -36% (active); in the assay on HS 578T breast it was 0.131% (active); in the assay with NCI/ADR-RES ovarian it was -7.38% (active).
Regarding `COc1ccc(-c2c(N)n[nH]c2-c2cc(OC)c(OC)c(OC)c2)cc1`, the growth in the assay with RPMI-8226 leukemia was 27%; in the assay with OVCAR-8 ovarian it was 21.2%; in the assay with OVCAR-5 ovarian it was 37.5%; with OVCAR-4 ovarian, 47.7%; in the assay on SK-OV-3 ovarian it was 15.4%; in the assay with IGROV1 ovarian, 26.9%. Further, the growth is -36.1% (active) in the assay with OVCAR-3 ovarian, -8.33% (active) with HS 578T breast and -20.2% (active) with NCI/ADR-RES ovarian.
`COC(=O)c1nc(-c2ccccc2)oc1S(=O)(=O)N1CCN(c2cccc(Cl)c2)CC1`: the growth is 36.6% with RPMI-8226 leukemia; 76.3% in the assay with OVCAR-8 ovarian; 81.9% in the assay with OVCAR-5 ovarian; 103% in the assay with OVCAR-4 ovarian; 92.9% in the assay on SK-OV-3 ovarian; 77.8% in the assay with IGROV1 ovarian. The growth was 69.2% with OVCAR-3 ovarian, 85.7% in the assay with HS 578T breast and 89.2% with NCI/ADR-RES ovarian.
With `COc1ccc(Nc2nn3c(-c4ccccc4)cc(-c4ccccc4)nc3c2C(N)=O)c(OC)c1`, the growth in the assay with RPMI-8226 leukemia is 71.8%; in the assay on OVCAR-8 ovarian it was 27.8%; with OVCAR-5 ovarian, 63.6%; in the assay with OVCAR-4 ovarian, -8.96% (active); in the assay with SK-OV-3 ovarian, 63.7%; with IGROV1 ovarian, 91.6%. The growth in the assay on OVCAR-3 ovarian is 46.2%; in the assay on HS 578T breast, 56.8%; with NCI/ADR-RES ovarian it was 30.4%.
Take `CN(C)c1oc(C2OC2c2ccccc2)nc1C#N` (stereo not given): the growth in the assay with RPMI-8226 leukemia was 98.3%; with OVCAR-8 ovarian, 85.4%; in the assay with OVCAR-5 ovarian it was 89.6%; with OVCAR-4 ovarian, 109%; in the assay with SK-OV-3 ovarian it was 79.2%; with IGROV1 ovarian it was 90.6%. The growth with OVCAR-3 ovarian is 105%; in the assay on HS 578T breast, 90.1%; with NCI/ADR-RES ovarian, 100%.
Take `COc1ccc(-n2c(=S)sc3c(Cl)nc(C)nc32)c(OC)c1`: the growth with RPMI-8226 leukemia was 22.6%; with OVCAR-8 ovarian, 0.172% (active); in the assay on OVCAR-5 ovarian it was 87%; in the assay with OVCAR-4 ovarian, 95.6%; in the assay with SK-OV-3 ovarian, 80.1%; in the assay on IGROV1 ovarian it was -17.3% (active). Moreover, the growth was -20.7% (active) in the assay on OVCAR-3 ovarian, 72.6% with HS 578T breast and 78.5% in the assay on NCI/ADR-RES ovarian.
Consider `C=C1CCC[C@]2(C)CCC[C@H](C)[C@@H](OC(C)=O)[C@@H]3OC(=O)C(=C)[C@@H]3C[C@H]1O2`, for which the growth in the assay with RPMI-8226 leukemia was 54.8%; in the assay with OVCAR-8 ovarian, 61.5%; in the assay on OVCAR-5 ovarian it was 101%; in the assay with OVCAR-4 ovarian it was 61.2%; with SK-OV-3 ovarian, 85%; with IGROV1 ovarian, 81.8%. The growth with OVCAR-3 ovarian is 47.9%; with HS 578T breast, 78%; in the assay on NCI/ADR-RES ovarian it was 73.6%.
